Assay results taken from the supplement of paper PMC13380429.

Legend:
[1] = system: Vero E6 infected with SARS-CoV-2; experiment: morphology score (similarity to uninfected cells); higher = more like uninfected cells; conditions: 24 h
[2] = system: Vero E6 infected with SARS-CoV-2; experiment: SARS-CoV-2 infection rate relative to infected DMSO; higher = more infection, active = 60 or less; conditions: 24 h

| Structure (SMILES) | morphology score [1] | SARS-CoV-2 infection rate [2] |
| --- | --- | --- |
| CN(C(=O)c1ccc(F)cc1C(F)(F)F)C1CCN(c2nnc(-c3ccnn3C)c3ccccc23)CC1 [taladegib] (10 µM) | 0.0832 | 102% (inactive) |
| Cc1nc(C#Cc2ccnc(Cl)c2)c(C)n1-c1ccc(F)cc1 [basimglurant] (10 µM) | 0.114 | 112% (inactive) |
| CC(C)(O)CNc1nc(Nc2ccnc(C(F)(F)F)c2)nc(-c2cccc(C(F)(F)F)n2)n1 [enasidenib] (10 µM) | 0.237 | 100% (inactive) |
| CCOC(=O)C1=C(C)NC(=S)NC1c1cccc(O)c1 (configuration not stated) [monastrol] (10 µM) | 0.0534 | 93% (inactive) |
| COc1ccc(OC)c([C@@H](O)CNC(=O)CN)c1 [midodrine] (10 µM) | -0.0583 | 108% (inactive) |
| C=CC[C@@H]1/C=C(\C)C[C@H](C)C[C@H](OC)[C@H]2O[C@@](O)(C(=O)C(=O)N3CCCC[C@H]3C(=O)O[C@H](/C(C)=C/[C@@H]3CC[C@@H](O)[C@H](OC)C3)[C@H](C)[C@@H](O)CC1=O)[C@H](C)C[C@@H]2OC [tacrolimus] (10 µM) | 0.199 | 93% (inactive) |
| COc1cc2c3cc1Oc1cc(ccc1O)C[C@@H]1c4c(cc(OC)c(O)c4Oc4ccc(cc4)C[C@@H]3N(C)CC2)CC[N+]1(C)C [tubocurarine] (10 µM) | -0.0274 | 110% (inactive) |
| O=C(NCCN1CCCCC1)c1ccc(I)cc1 [N-[2-(piperidinylamino)ethyl]-4-iodobenzamide] (10 µM) | 0.317 | 91.5% (inactive) |
| CC(C)OC(=O)CNC(=O)[C@H](CS)NC(=O)CC[C@H](N)C(=O)O [glutathione-monoisopropyl-ester] (10 µM) | 0.0539 | 101% (inactive) |
| Cc1ccc(C(=O)Nc2ccc(CN3CCN(C)CC3)c(C(F)(F)F)c2)cc1C#Cc1cnc2[nH]ncc2c1 (10 µM) | 0.453 | 98% (inactive) |
| CN(Cc1cnc2nc(N)nc(N)c2n1)c1ccc(C(=O)N[C@@H](CCC(=O)O)C(=O)O)cc1 [methotrexate] (10 µM) | -0.183 | 100% (inactive) |
| COc1c(N2C[C@@H]3CCCN[C@@H]3C2)c(F)cc2c(=O)c(C(=O)O)cn(C3CC3)c12 [moxifloxacin] (10 µM) | 0.0295 | 106% (inactive) |
| COc1ncc2cc(C(=O)Nc3cc(C(=O)NCc4cccc(Cl)c4)ccc3Cl)c(=O)[nH]c2n1 (10 µM) | -0.0693 | 110% (inactive) |
| O=c1cc(-c2ccc(O)c(O)c2)oc2cc(O)cc(O)c12 [luteolin] (10 µM) | 0.167 | 110% (inactive) |
| COc1cc2c(cc1C(F)(F)F)N(C(=O)Nc1cc(F)cc(-c3cccnc3)c1)CC2 (10 µM) | -0.0154 | 106% (inactive) |
| OC(CCN1CCCCC1)(c1ccccc1)C1CCCCC1 (configuration not stated) [trihexyphenidyl] (10 µM) | 0.167 | 92% (inactive) |
| C[C@@H]1c2ccccc2CN1CC1=NCCN1 (racemic) (10 µM) | 0.0304 | 92.5% (inactive) |
| CCc1ccc(C2=CC(C)(C)Sc3ccc(C#Cc4ccc(C(=O)O)cc4)cc32)cc1 (10 µM) | -0.0119 | 111% (inactive) |
| N=C(N)NCCC[C@H](NC(=O)c1sccc1NS(=O)(=O)c1cccc2nsnc12)C(=O)O (10 µM) | 0.0108 | 108% (inactive) |
| CC(C)(CO)[C@@H](O)C(=O)NCCC(=O)O [pantothenic-acid] (10 µM) | 0.0324 | 110% (inactive) |
| O=C1NC(=O)[C@@]2(CCOc3ccc(F)cc32)N1 [sorbinil] (10 µM) | 0.139 | 98% (inactive) |
